# PubChem BioAssay AID1578 (Sanford-Burnham Center for Chemical Genomics, 2009)
# Several values for one entry are separate records, joined by “and”; a condition that tells them apart may be missing. Equal values may be shown once. Out of some 290,000 compounds screened, about 3,000 (1%) were called active. Rule as the data show it: active = inhibition mostly above about 36% (no sharp cut-off); inactive = mostly below about 34%. Shown is part of a subset that was picked to be rich in actives. More than one record can exist for a structure, and the calls need not agree.
# Experiment: NOD1 signaling inhibitors, primary screen, cell-based, luminescence, uHTS (AID 1578);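 also: HEK-293T reporter cells stimulated with the NOD1 agonist gamma-tri-DAP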
# Conditions: NOD1-driven NF-kB luciferase reporter cells, at 4 µM, stronger effect = higher value
row,SMILES,inhibition
1,CCCCCCNC(=O)N[C@@H](Cc1ccc(O)cc1)C(=O)NCCC[C@H]1CN2C(=NC[C@H]2C)N1CC1CCC1,2.9% (inactive)
2,CCc1ccc(N2C(=O)NC(=O)/C(=C\C=C\c3ccco3)C2=O)cc1,89.4% (active)
3,CCC1(OC(=O)CN)C(=O)OCc2c1cc1n(c2=O)Cc2cc3ccccc3nc2-1 (configuration not stated),71.2% (active)
4,Cc1cnn(C2CCN(C)CC2)c1N,-8.2% (inactive)
5,CCOc1cc2c(cc1OCC)-n1cccc1C(c1ccc(OC)cc1)NC2 (configuration not stated),-5.9% (inactive)
6,COc1ccc(N=Cc2c(O)n(C)c(=O)n(C)c2=O)cc1,-13.4% (inactive)
7,O=C(CSC1c2ccccc2-c2ccccc21)N/N=C/c1ccccc1C(=O)O,-22.4% (inactive)
8,O=C1NC(=O)C(=Cc2ccc3ccccc3c2)C(=O)N1,-4.2% (inactive)
9,COC(=O)C1CN(C#N)N(c2ccc(Cl)cc2)C12c1ccccc1-c1ccccc12 (configuration not stated),-10.3% (inactive)
10,COc1cc2c(cc1OC)-c1c3c(cc4c1[C@@H](C2)N(C)CC4)OCO3,-23.9% (inactive)
11,CN(Cc1ccccc1)Cc1ccccc1OC(=O)N(C)C,2.4% (inactive)
12,C=CCn1c(O)c(C(CC)=NCCc2ccccc2)c(=O)[nH]c1=O,-24.2% (inactive)
13,CC1CCCCN1Cc1c[nH]c2ccccc12 (configuration not stated),-3.8% (inactive)
14,CC(=O)OC(C)(C)/C=C/C(=O)[C@](C)(O)[C@H]1[C@H](O)C[C@@]2(C)[C@@H]3CC=C4[C@H](C[C@H](O)C(=O)C4(C)C)[C@]3(C)C(=O)C[C@]12C,92.6% (active)
15,CCCCCCCCN=Cc1c(O)[nH]c(=O)[nH]c1=O,-1.5% (inactive)
16,O=[N+]([O-])c1ccccc1CNCCc1c[nH]c2ccccc12,-15.3% (inactive)
17,C[C@@H]1C[C@H]2OC(=O)C3(CO3)[C@H]2[C@H](O)[C@]2(C)C(=O)C3OC3[C@@H]12 (some centres not stated),65.6% (active)
18,O=C1NC(=O)N(c2ccccc2)C(=O)/C1=C/c1ccoc1,-13.5% (inactive)
19,CCC(=O)c1cn(Cc2ccccc2C#N)c2ccccc12,8.5% (inactive)

row,SMILES,inhibition
1,O=Cc1cn(Cc2c(F)cccc2Cl)c2ccccc12,66% (active)
2,COC(=O)C[C@]1(C(=O)OC)CN(C#N)N(c2ccc(Cl)cc2)C12c1ccccc1-c1ccccc12,91.6% (active)
3,O=C(NC(Cc1cnc[nH]1)C(=O)O)c1ccccc1 (configuration not stated),-20.8% (inactive)
4,C[C@H]1C[C@@H](C)C(=O)[C@@H]([C@H](O)CC2CC(=O)NC(=O)C2)C1,88% (active)
5,CCn1cc(C(=O)NCc2ccccc2)c2ccccc21,-16.6% (inactive)
6,Cc1nn(-c2ccccc2)c2c1CC1(C(=O)N(C)C(=O)N(C)C1=O)C1CCCCN21 (configuration not stated),-10.6% (inactive)
7,CC1=CC2/C=C(\C)CCC(O)C(O)/C=C/C(=O)C23C(=O)NC(CC(C)C)C3C1C (configuration not stated),90.7% (active)
8,Cc1ccc2c(c1)C1CN(C)CCC1N2C(=S)Nc1cccnc1 (configuration not stated),-34% (inactive)
9,O=S(=O)(c1ccc(Cl)cc1Cl)N1CCCC1c1cccnc1 (configuration not stated),-4.1% (inactive)
10,Cc1ccc(N2C(=O)CC(=O)NC2=O)cc1,-5.6% (inactive)
11,Cc1cc(C=C2C(=O)NC(=S)NC2=O)c(C)n1C1CCCC1,24.9% (inactive)
12,COc1cc(C=C2C(=O)NC(=O)NC2=O)ccc1OCc1ccc([N+](=O)[O-])cc1,-52% (inactive)
13,CCOC(=O)C1=C(N)OC2=C(C(=O)CCC2)C12C(=O)N(C)c1ccccc12 (configuration not stated),-7.5% (inactive)
14,C/C(=C\c1ccc(N(C)C)cc1)[N+](=O)[O-],41.9% (inactive)
15,O=C(CSC1c2ccccc2-c2ccccc21)N/N=C/c1ccccc1,14.7% (inactive)
16,CC(=O)c1cn(Cc2ccccc2C#N)c2ccccc12,78% (active)
17,Cc1cccc(N2C(=O)NC(=O)/C(=C\C=C\c3ccco3)C2=O)c1,-6.1% (inactive)
18,O=Cc1cn(Cc2ccc(F)cc2)c2ccccc12,6.2% (inactive)
19,CCOP(=O)(OCC)c1cc(C)c(O)c(C(C)(C)C)c1,-1.1% (inactive)

row,SMILES,inhibition
1,CC(=O)[C@@]1(O)CC[C@H]2[C@@H]3CC=C4C[C@@H](O)CC[C@]4(C)[C@H]3CC[C@@]21C,-24.8% (inactive)
2,Cc1ccc(Cn2nc(C)c(C=O)c2Cl)cc1,-42.4% (inactive)
3,COc1ccccc1N1CCN(Cc2ccccc2Cl)CC1,-17.2% (inactive)
4,O=[N+]([O-])c1ccc(N2CCNCC2)cc1N1CCCCCC1,-7.5% (inactive)
5,C=CCn1c(O)c(/C=C2/C=CC=N2)c(=O)[nH]c1=O,-27.6% (inactive)
6,CC(C)c1ccc(NC(=O)CCNC(=O)N2C[C@H]3C[C@@H](C2)c2cccc(=O)n2C3)cc1,-6.2% (inactive)
7,O=S(=O)(c1ccc(Cl)cc1)N1CN2CCN(C2)C1,-10.2% (inactive)
8,C=CCn1c(O)c(C(CC)=Nc2cccc(C(=O)O)c2)c(=O)[nH]c1=O,5.1% (inactive)
9,CC(C)CN1CCN(Cc2ccc(C(F)(F)F)cc2)CC1CCO (configuration not stated),-10.4% (inactive)
10,Cc1cc(N2CCCCC2)ccc1C=C1C(=O)N(C)C(=S)N(C)C1=O,-10.1% (inactive)
11,Cc1cc(N2CCCC2)ccc1C=C(C#N)C#N,-24.7% (inactive)
12,CCN(CC)S(=O)(=O)c1ccc(C(=O)NC2CN3CCC2CC3)cc1 (configuration not stated),7.1% (inactive)
13,Oc1cccc(/C=N/NP(=S)(c2ccccc2)c2ccccc2)c1,-0.8% (inactive)
14,c1cncc(C2Nc3cccc4cccc(c34)N2)c1,54.6% (active) and -3.4% (inactive)
15,CN1CCN(c2nc([N+](=O)[O-])nn2C)CC1,-15.4% (inactive)
16,O=c1[nH]c(=O)n(-c2ccccc2)c(O)c1/C=C1/C(c2ccccc2)=Nc2ccccc21,81.6% (active)
17,COCc1ccc(CN2CCCC(C(=O)c3sccc3C)C2)o1 (configuration not stated),-44.8% (inactive)
18,CCOc1cc2c(cc1OCC)-n1cccc1C(c1ccccc1OC)NC2 (configuration not stated),4.7% (inactive)
19,c1ccc(-c2nc(N3CCOCC3)s[n+]2-c2ccccc2)cc1,-49.7% (inactive)
